Results as given in PubChem BioAssay AID1159580 (chemical genetic matrix, 2015).
Among all 5,500 compounds or so, about 2,000 (36%) were called active. Another 18% or so got no clear call; they are omitted. Cut-off read from the data, not from the text of the source: active = normalized growth mostly below about 0.91 (no sharp cut-off); inconclusive = no clear call, values can overlap the other calls; inactive = mostly above about 0.92. The list shows a part of the results.

Test: chemical genetic growth profiling, strain panel (AID 1159580);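 note: tested at 20 µM; growth read once vehicle control cultures reached saturation at 30 °C; 1 = growth at the plate median or of vehicle wells; lower values mean less growth of the strain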
Settings: growth OD

Measured: normalized growth

NC(N)=O
inactive: S. cerevisiae deletion strains, locus YJR075W, strain HOC1, hits give low values 1.02 | S. cerevisiae deletion strains, locus YKL009W, strain mrt4, hits give low values 1 | S. cerevisiae deletion strains, locus YKL068W, hits give low values 0.992 | S. cerevisiae deletion strains, locus YKL085W, strain MDH1 (second series), hits give low values 0.994 | S. cerevisiae deletion strains, locus YKL085W, strain MDH1, hits give low values 0.994 | S. cerevisiae deletion strains, locus YKL160W, strain elf1, hits give low values 1.02 | S. cerevisiae deletion strains, locus YKL190W, strain CNB1, hits give low values 1 | S. cerevisiae deletion strains, locus YKR001C, strain vps1, hits give low values 1 | S. cerevisiae deletion strains, locus YKR026C, strain gcn3, hits give low values 1.01 | S. cerevisiae deletion strains, locus YKR091W, strain srl3, hits give low values 1 | S. cerevisiae deletion strains, locus YLL001W, strain dnm1, hits give low values 1.01 | S. cerevisiae deletion strains, locus YLL026W, hits give low values 1.02 | S. cerevisiae deletion strains, locus YLL041C, strain sdh2, hits give low values 1.01 | S. cerevisiae deletion strains, locus YLR027C, strain aat2, hits give low values 1.02 | S. cerevisiae deletion strains, locus YLR039C, strain RIC1, hits give low values 1.05 | S. cerevisiae deletion strains, locus YLR058C, strain SHM2, hits give low values 0.99 | S. cerevisiae deletion strains, locus YLR102C, strain apc9, hits give low values 0.986 | S. cerevisiae deletion strains, locus YLR113W, strain HOG1, hits give low values 0.993 | S. cerevisiae deletion strains, locus YLR221C, strain rsa3, hits give low values 0.98 | S. cerevisiae deletion strains, locus YLR258W, strain gsy2, hits give low values 1 | S. cerevisiae deletion strains, locus YLR262C, strain YPT6 (second series), hits give low values 1.03 | S. cerevisiae deletion strains, locus YLR262C, strain YPT6, hits give low values 1.08 | S. cerevisiae deletion strains, locus YLR268W, strain sec22, hits give low values 1.02 | S. cerevisiae deletion strains, locus YLR320W, strain mms22, hits give low values 1 | S. cerevisiae deletion strains, locus YLR330W, strain CHS5, hits give low values 0.988 | S. cerevisiae deletion strains, locus YLR342W, strain FKS1 (second series), hits give low values 0.96 | S. cerevisiae deletion strains, locus YLR342W, strain FKS1, hits give low values 1.01 | S. cerevisiae deletion strains, locus YLR357W, strain rsc2, hits give low values 1.04 | S. cerevisiae deletion strains, locus YLR370C, strain arc18, hits give low values 1.02 | S. cerevisiae deletion strains, locus YLR371W, strain rom2, hits give low values 0.985 | S. cerevisiae deletion strains, locus YLR384C, strain iki3, hits give low values 1.01 | S. cerevisiae deletion strains, locus YLR418C, strain cdc73, hits give low values 1.01 | S. cerevisiae deletion strains, locus YML016C, strain PPZ1, hits give low values 0.999 | S. cerevisiae deletion strains, locus YML032C, strain rad52, hits give low values 1 | S. cerevisiae deletion strains, locus YML120C, strain ndi1, hits give low values 1.03 | S. cerevisiae deletion strains, locus YML124C, strain tub3, hits give low values 0.993 | S. cerevisiae deletion strains, locus YMR058W, strain fet3, hits give low values 1.02 | S. cerevisiae deletion strains, locus YMR078C, strain ctf18, hits give low values 0.992 | S. cerevisiae deletion strains, locus YMR125W, strain sto1, hits give low values 1 | S. cerevisiae deletion strains, locus YMR129W, hits give low values 1.01 | S. cerevisiae deletion strains, locus YMR205C, strain PFK2, hits give low values 1.02 | S. cerevisiae deletion strains, locus YMR223W, strain ubp8, hits give low values 0.992 | S. cerevisiae deletion strains, locus YMR231W, strain pep5, hits give low values 1 | S. cerevisiae deletion strains, locus YMR263W, strain SAP30, hits give low values 1.03 | S. cerevisiae deletion strains, locus YMR307W, strain GAS1, hits give low values 1.02 | S. cerevisiae deletion strains, locus YNL067W, strain RPL9B, hits give low values 1.05 | S. cerevisiae deletion strains, locus YNL071W, strain lat1, hits give low values 1.01 | S. cerevisiae deletion strains, locus YNL128W, strain TEP1, hits give low values 1.02 | S. cerevisiae deletion strains, locus YNL153C, strain GIM3, hits give low values 1.02 | S. cerevisiae deletion strains, locus YNL183C, strain NPR1, hits give low values 0.963 | S. cerevisiae deletion strains, locus YNL209W, strain ssb2, hits give low values 1.01 | S. cerevisiae deletion strains, locus YNL233W, strain BNI4, hits give low values 1 | S. cerevisiae deletion strains, locus YNL248C, strain rpa49, hits give low values 0.978 | S. cerevisiae deletion strains, locus YNL250W, strain rad50, hits give low values 0.991 | S. cerevisiae deletion strains, locus YNL271C, strain bni1, hits give low values 0.988 | S. cerevisiae deletion strains, locus YNL298W, strain CLA4, hits give low values 1 | S. cerevisiae deletion strains, locus YNL307C, strain MCK1, hits give low values 0.993 | S. cerevisiae deletion strains, locus YNL322C, strain KRE1 (second series), hits give low values 1.01 | S. cerevisiae deletion strains, locus YNL322C, strain KRE1, hits give low values 1 | S. cerevisiae deletion strains, locus YNR049C, strain mso1, hits give low values 1.02 | S. cerevisiae deletion strains, locus YNR052C, strain pop2, hits give low values 0.974 | S. cerevisiae deletion strains, locus YOL006C, strain TOP1, hits give low values 1.21 | S. cerevisiae deletion strains, locus YOL012C, strain htz1 1.36 | S. cerevisiae deletion strains, locus YOL147C, strain pex11, hits give low values 0.993 | S. cerevisiae deletion strains, locus YOR001W, strain rrp6, hits give low values 1.02 | S. cerevisiae deletion strains, locus YOR061W, strain CKA2, hits give low values 0.997 | S. cerevisiae deletion strains, locus YOR069W, strain VPS5, hits give low values 1.07 | S. cerevisiae deletion strains, locus YOR070C, strain gyp1, hits give low values 1.01 | S. cerevisiae deletion strains, locus YOR080W, strain dia2, hits give low values 1.02 | S. cerevisiae deletion strains, locus YOR083W, strain WHI5, hits give low values 1 | S. cerevisiae deletion strains, locus YOR106W, strain vam3, hits give low values 1.02 | S. cerevisiae deletion strains, locus YOR136W, strain idh2, hits give low values 0.993 | S. cerevisiae deletion strains, locus YOR144C, strain elg1, hits give low values 0.992 | S. cerevisiae deletion strains, locus YOR184W, strain ser1, hits give low values 0.992 | S. cerevisiae deletion strains, locus YOR231W, strain MKK1, hits give low values 0.993 | S. cerevisiae deletion strains, locus YOR265W, strain rbl2, hits give low values 1.02 | S. cerevisiae deletion strains, locus YOR270C, strain vph1, hits give low values 1.02 | S. cerevisiae deletion strains, locus YOR290C, strain snf2, hits give low values 0.992 | S. cerevisiae deletion strains, locus YOR316C, strain cot1, hits give low values 0.985 | S. cerevisiae deletion strains, locus YPL051W, strain arl3, hits give low values 1.01 | S. cerevisiae deletion strains, locus YPL055C, strain LGE1, hits give low values 1.07 | S. cerevisiae deletion strains, locus YPL078C, strain atp4, hits give low values 1.02 | S. cerevisiae deletion strains, locus YPL106C, strain sse1, hits give low values 0.987 | S. cerevisiae deletion strains, locus YPL240C, strain hsp82, hits give low values 1.01 | S. cerevisiae deletion strains, locus YPL241C, strain CIN2, hits give low values 1.07 | S. cerevisiae deletion strains, locus YPL256C, strain CLN2, hits give low values 1 | S. cerevisiae deletion strains, locus YPR119W, strain clb2, hits give low values 0.992 | S. cerevisiae deletion strains, locus YPR141C, strain kar3, hits give low values 1 | S. cerevisiae deletion strains, locus YPR163C, strain tif3, hits give low values 0.996 | S. cerevisiae deletion strains, locus YPR167C, strain met16, hits give low values 0.989 | S. cerevisiae deletion strains, strain wtn01, hits give low values 0.999 | S. cerevisiae strains, strain wild type, hits give low values 0.991
